From PubChem
Sampled rows, rich in hits. Any-hit rate of the full collection: about 7.4%.
SMN2 splice up – SMN2 splice variant enhancement; AID 1458; Potency, µM (doses to about 46.1 µM), for inactives: at the highest dose activity change, positive = activation, most hits filed as activators; HEK293 SMN2-luciferase splicing reporter, luminescence, 30-36 h; 2.8% of 210,000 active; further: % of control where 0% means no effect; nearly all actives have a fitted effect of over 55% in size
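HEK293 cells carry an SMN2 minigene-luciferase reporter in which exon 7 inclusion puts luciferase in frame. Cells were seeded at 2000 cells/well, attached for 10-12 hours, then exposed to compounds for 30-36 hours at 37C before ONE-Glo luminescence.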
FLuc counter – counter-screen for miR-21 project: firefly luciferase inhibitors or activators. Potency, µM (top dose mostly 57.5 µM), inactives show at the highest dose activity change, negative = inhibition, actives largely listed as inhibitors. purified FLuc, Km substrates, luminescence inhibition. 6.9% of 360,000 active. AID 588342. P08659;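 further: plate controls were vehicle for no effect and reference inhibitor for full effect; nearly all actives have a fitted effect of over 55% in size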
Target sequence (P08659 whole entry, looked up): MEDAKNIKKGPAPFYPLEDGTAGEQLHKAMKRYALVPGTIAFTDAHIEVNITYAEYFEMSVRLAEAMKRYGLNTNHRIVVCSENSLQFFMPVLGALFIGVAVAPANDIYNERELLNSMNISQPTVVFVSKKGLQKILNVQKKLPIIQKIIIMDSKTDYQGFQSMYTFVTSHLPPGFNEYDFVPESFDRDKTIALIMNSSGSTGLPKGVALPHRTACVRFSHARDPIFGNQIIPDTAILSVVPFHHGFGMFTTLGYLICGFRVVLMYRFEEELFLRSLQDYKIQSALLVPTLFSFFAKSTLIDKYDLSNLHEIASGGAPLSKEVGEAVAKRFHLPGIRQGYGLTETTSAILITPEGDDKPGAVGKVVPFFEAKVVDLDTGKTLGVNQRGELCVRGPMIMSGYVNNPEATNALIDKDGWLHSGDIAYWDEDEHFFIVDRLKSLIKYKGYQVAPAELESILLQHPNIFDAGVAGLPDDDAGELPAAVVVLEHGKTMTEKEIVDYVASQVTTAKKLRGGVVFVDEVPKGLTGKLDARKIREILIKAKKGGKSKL
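Biochemical qHTS of compounds, final roughly 60 µM downward over six points, against 10 nM purified firefly luciferase using Km concentrations of substrates (10 uM D-luciferin, 10 uM ATP) in Tris acetate pH 7.5 buffer; luminescence output.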
ELG1 genotox – inducers of genotoxicity in HEK293T ELG1-luciferase cells | AID 504466 | HEK293T ELG1-luciferase reporter, luminescence, 16 h | Potency, µM (doses to about 46 µM), for inactives: at the highest dose activity change, positive = activation, actives largely listed as activators | 1.3% of 330,000 active; further: % of control where 0% means no effect; nearly all actives have a fitted effect of over 60% in size
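Luminescence read-out: rising ELG1-luciferase signal, reflecting elevated ELG1 protein under genetic stress, flags genotoxic compounds. Cells were treated for 16 hr at 37 °C before ONE-Glo detection.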
NPC1 promoter act – activates the NPC1 promoter; Huh7 NPC1 promoter luciferase reporter, 24 h; Potency, µM (doses to about 9.22 µM), inactives show top-dose activation, hits mostly activators; 2.4% of 320,000 active; AID 485313; further: % of control where 0% means no effect; nearly all actives have a fitted effect of over 60% in size
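In 1536-well qHTS, Huh7 cells harboring an NPC1 promoter–luciferase construct received compound for 24 h; activation was quantified by luminescence following luciferase reagent addition.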
Luc counter – blocks Kinase-Glo luciferase, a counter-screen artifact | Q27757 | Kinase-Glo luciferase, ATP luminescence, 8 min | Potency, µM (highest dose often 38.3 µM), for the others: at the top dose activity change, negative = inhibition, most hits filed as inhibitors | 0.28% of 200,000 active; further: on the % scale 0 is the no-effect control and ±100 the full control effect; nearly all actives have a fitted effect of over 60% in size
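Kinase-Glo luciferase light output from ATP and luciferin was measured with 10 uM ATP, within the enzyme's linear range. Buffer: 50 mM imidazole pH 7.2, 50 mM KCl, 7 mM MgCl2, 0.01% Tween 20, 0.05% BSA; luminescence read after 8 min at ambient temperature.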
Rab9 promoter act – activates the Rab9 promoter. Huh7 Rab9 promoter-luciferase reporter, luminescence, 24 h. Potency, µM (series often up to 9.22 µM), for the others: at the highest dose activation, negative = inhibition, hits mostly activators. 2.8% of 320,000 active. AID 485297; further: % of control where 0% means no effect; nearly all actives have a fitted effect of over 60% in size
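Cell-based reporter: Huh7 stable for Rab9 promoter-driven luciferase, plated in reduced-serum medium with 10% FBS at 1500 cells/well, compound-treated 24 h at 37 °C, luminescence read after 10 min reagent.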
The depositor's hits bear a star; ? = inconclusive; . = no result given; [ ] = remark or other dose. The call rests on the fitted dose curve; in most records, active means well fitted curve in the direction sought with a large enough effect; inconclusive means small, poorly fitted or top-dose-only effect, or another doubt; inactive means no such curve, though single readings can be large; an effect the other way counts as inactive or inconclusive. Potency means the concentration at half of the fitted maximal effect.

SMILES	SMN2 splice up	FLuc counter	ELG1 genotox	NPC1 promoter act	Luc counter	Rab9 promoter act
Cc1ccsc1CN(C)C(=O)C1CCC(=O)N(CCc2cccc(F)c2)C1 (stereo not given)	.	15.1µM*	?	?	.	22.2%
C=CCSC1=NC(=O)/C(=C/c2cccs2)S1	19.9%	19µM*	?	-8.1%	-1.5%	-5.3%
Cc1ccc(C)c(/C=N/Nc2nc3ccccc3c(=O)n2O)c1	.	13.5µM*	3.9%	5.6%	.	2.3%
Cc1cc(C)nc(N/N=C/c2ccccc2OCc2cccc(Br)c2)n1	-10.3%	19µM*	0.8%	-0.8%	2.9%	-4.6%
Cc1ccc(-n2c3c(cc(C(=O)Nc4ccccc4C(N)=O)c2=O)C(=O)CC(C)(C)C3)cc1	-10.8%	1.9%	.	.	.	.
CC(C)c1c(C(=O)N/N=C/c2ccncc2)nnn1-c1nonc1N	.	?	0.5%	3.1%	.	-3.6%
CC(C)c1c(C(=O)N/N=C/c2ccc3c(c2)OCO3)nnn1-c1nonc1N	.	9.53µM*	1.8%	0.9%	.	12.0%
O=C(CC(=O)Nc1ccccn1)Nc1ccccn1	-5.3%	0.1%	0.3%	0.0%	11.3%	-2.7%
Cc1cccc(NC(=S)NC(=O)c2ccc(Br)o2)c1C	4.6%	?	8.5%	6.6%	-0.5%	0.7%
Cc1ccc2nc(N3CCN(C(=O)C4COc5ccccc5O4)CC3)sc2c1 (stereo not given)	.	8.49µM*	.	.	.	.
Cc1cc(C(=O)COC(=O)COc2ccccc2C#N)c(C)n1CC1CCCO1 (stereo not given)	.	3.01µM*	1.4%	-3.1%	.	1.2%
O=c1oc2cc(N=Cc3ccc4c(c3)OCO4)ccc2c2ccccc12	7.2%[9.22 µM]	.	.	.	-4.1%[7.66 µM]	.
N/C(=N\OC(=O)Cc1cccs1)c1ccc([N+](=O)[O-])cc1	?	?	9.9%	2.4%	-1.7%	-1.3%
Cn1/c(=N/N=C/c2ccc(Cl)c([N+](=O)[O-])c2)sc2ccccc21	13.7%	?	0.4%	?	-0.1%	13.0%
COc1ccc(-c2nc(Cn3c(SCc4cccc(F)c4)nc4ccncc43)c(C)o2)cc1OC	-6.9%	?	9.7%	3.7%	-2.4%	-6.1%
COc1ccc(S(=O)(=O)CC(=O)Nc2nnc(C(F)(F)F)s2)cc1	.	6.0%	-1.9%	-3.2%	.	6.9%
O=C1CC(c2nc3ccccc3[nH]2)CN1c1ccccc1 (stereo not given)	-4.5%	-0.1%	-5.2%	3.3%	2.6%	2.0%
O=C1/C(=C\c2ccc(Br)o2)Cc2ccccc21	-24.8%	15.1µM*	?	0.2%	-1.4%	1.8%
COc1ccc(Cl)cc1NC(=O)c1cc(-c2ccccc2O)n[nH]1	-0.2%	-17.6%	-1.0%	-4.0%	-1.3%	-2.1%
Cc1ccc(NC(=S)NC(=O)C2CCCC2)cc1C	.	10.7µM*	?	3.16µM*	.	2.51µM*
COc1ccc(CN2C(=O)c3ccccc3C(/C=N\OCc3ccc(F)cc3)C2=O)cc1 (stereo not given)	-52.1%	21.3µM*	-7.2%	-2.4%	-2.2%	3.0%
Cc1ccc2nc(NCc3ccccc3)[nH]c2c1	8.91µM*	9.53µM*	11.2µM*	21.9%	13.1%	?
CCc1ccc(NC(=O)CCn2cnc3ccccc3c2=O)cc1	.	-14.2%	.	.	.	.
O=C(NC(=S)Nc1ccccc1)c1ccc(Br)o1	22.4µM*	13.5µM*	?	?	-2.0%	?
CN(C(=O)COC(=O)c1ccc(Cl)c(S(=O)(=O)N2CCCCC2)c1)C1(C#N)CCCCC1	.	-15.5%	0.3%	-2.1%	.	-8.5%
SMILES	SMN2 splice up	FLuc counter	ELG1 genotox	NPC1 promoter act	Luc counter	Rab9 promoter act
O=C(NC(=S)Nc1ccccc1Cl)c1ccco1	.	9.53µM*	4.1%	?	.	?
COc1ccccc1NC(=O)Nc1ccncc1	-34.3%	3.8%	-12.9%	-3.3%	-11.8%	-1.8%
N/C(=N\OC(=O)CCCOc1ccc(Cl)cc1Cl)c1ccncc1	6.7%	?	-0.5%	-5.5%	0.2%	-4.6%
CC(=O)NNc1ncnc2c1cnn2-c1ccc(C)c(C)c1	22.2%	?	?	10.7%	-2.2%	20.2%
COc1ccc(-c2cn3c(n2)sc2cc(C(=O)Nc4cc(Cl)ccc4C)ccc23)cc1	.	3.3%	.	.	.	.
COc1cccc(NC(=O)c2oc3ccccc3c2NC(=O)c2ccc(F)c(F)c2)c1	-7.8%	4.0%	.	.	.	.
Cc1ccc(Nc2nc(-c3cccnc3)cs2)cc1C	.	0.849µM*	2.31µM*	?	.	?
CCOc1ccc(N=C/C=C/c2ccccc2)c(O)c1	.	8.49µM*	?	?	.	?
C/C(=N\NC(=O)CNc1ccc(F)cc1)c1cc2ccccc2o1	-29.1%	?	-5.5%	0.6%	-0.8%	3.4%
COc1ccc(C(=O)Nc2ccc3c4c(cccc24)CC3)cc1	0.1%	15.1µM*	12.3%	?	8.3%	?
O=C(N/N=C/c1ccc(OC(=O)c2ccc3c(c2)OCO3)cc1)c1cncc(Br)c1	5.2%	1.6%	4.5%	22.9%	-0.3%	13.3%
CCSc1ncccc1-c1nc2ccccc2[nH]1	?	?	?	?	-6.4%	29.5%
CC1=C/C(=C\c2ccc(Br)o2)C(=O)O1	0.6%	-0.3%	-0.4%	-3.8%	1.8%	0.6%
O=C(CCSCc1cnn(-c2ccccc2)c1-n1cccc1)NCc1ccccc1F	.	0.7%	.	.	.	.
O=C1CSC2(C(=O)N(Cc3c(F)cccc3Cl)c3ccccc32)N1c1ccc(F)c(F)c1 (stereo not given)	.	-1.0%	.	.	.	.
O=[N+]([O-])c1ccc(N=Nc2c(Cl)cc(O)cc2Cl)cc1	.	2.69µM*	7.7%	-38.9%	.	-46.5%
O=c1oc(-c2cccs2)nc2ccccc12	?	6.2%[2.3 µM]	4.1%	1.3%	-8.6%	3.0%
Cc1cc(C)n(-c2nc3cc(Cl)ccc3nc2N2CCN(c3cccc(C)c3C)CC2)n1	-11.4%	-1.0%	.	.	.	.
COc1ccc(N/C=C/C(=O)c2sc(-c3ccccc3)nc2C)cc1	-13.5%	6.75µM*	-5.7%	-2.2%	-1.1%	-2.3%
Cc1ccccc1OCC(=O)Nc1cccc(S(=O)(=O)NC2=NCCC2)c1	.	2.13µM*	8.6%	12.6%	.	15.7%
COc1ccccc1OCCNC(=O)c1cc(F)c(F)cc1Cl	21.7%	?	3.4%	1.2%	-2.6%	0.0%
C=CCn1c(C)nc2c(sc3nc4c(cc32)COC(C)(C)C4)c1=O	.	10.7µM*	?	1.78µM*	.	2µM*
CC(=O)Nc1ccc(-c2nc3ccccc3c(=O)o2)cc1	.	2.69µM*	-1.2%	-0.3%	.	5.7%
O=S(=O)(Nc1cccc(-c2ccc(N3CCCCC3)nn2)c1)c1cccs1	.	0.953µM*	.	.	.	.
O=C(CSc1nnc(COc2ccc(Cl)cc2Cl)o1)Nc1ccccn1	.	?	1.2%	1.4%	.	-3.5%
